eIF4H inh = inhibitors of RNA binding by human eIF4H. Q15056. eIF4H fluorescence polarization binding assay. inhibition, % at 35 µM. actives 0.94% (n = 290,000). AID 2012;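 also: calls also rest on retests at 20 µM and on dose response follow-up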
PABP1 MLLE inh = blocks PAM2 peptide binding to the PABP1 MLLE domain | actives 0.36% (n = 360,000) | GST-MLLE / FITC-PAM2 fluorescence polarization | AID 588489 | P11940 | inhibition, % at 20 µM; in the data active = inhibition above about 35%, passing the limit was not always enough
Target sequence (P11940 whole entry, looked up, the tested form may be a part): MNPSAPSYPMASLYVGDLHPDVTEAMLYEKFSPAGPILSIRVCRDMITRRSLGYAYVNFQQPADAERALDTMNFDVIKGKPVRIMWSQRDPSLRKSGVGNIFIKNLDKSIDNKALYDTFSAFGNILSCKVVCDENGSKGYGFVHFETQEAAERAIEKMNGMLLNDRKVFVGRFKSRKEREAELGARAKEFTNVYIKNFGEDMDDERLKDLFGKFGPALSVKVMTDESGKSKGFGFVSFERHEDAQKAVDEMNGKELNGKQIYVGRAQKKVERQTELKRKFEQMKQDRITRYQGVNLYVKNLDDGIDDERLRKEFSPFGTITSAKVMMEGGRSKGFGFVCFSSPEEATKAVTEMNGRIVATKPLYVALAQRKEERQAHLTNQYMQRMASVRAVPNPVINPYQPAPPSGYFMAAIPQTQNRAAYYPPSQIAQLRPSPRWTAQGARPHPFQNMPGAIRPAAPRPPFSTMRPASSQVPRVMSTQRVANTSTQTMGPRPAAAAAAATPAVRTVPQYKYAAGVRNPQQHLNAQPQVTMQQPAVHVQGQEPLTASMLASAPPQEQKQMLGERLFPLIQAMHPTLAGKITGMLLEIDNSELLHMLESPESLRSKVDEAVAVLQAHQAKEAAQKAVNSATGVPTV
HMGR II inh = inhibitors of class II HMG-CoA reductase from Enterococcus faecalis | purified E. faecalis HMGR, NADPH absorbance 340 nm kinetic | inhibition, % at 10 µM | actives 0.41% (n = 190,000) | AID 1066;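 active = inhibition above a set limit, the median over all tested compounds plus 3 SD, cut at about 9.5% in these data; inconclusive = no clear call, values can overlap the other calls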;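 also: enzyme runs in reverse so mevalonate oxidation gives rising NADPH absorbance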
PABP FP inh = PABP-poly(A) binding inhibition. actives 1% (n = 290,000). AID 2014. P11940. calls only at 35 µM. PABP-poly(A) RNA binding, fluorescence polarization;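 also: calls also rest on retests at 20 µM and on dose response follow-up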
PHOSPHO1 block = blocks human PHOSPHO1 phosphatase activity; Q8TCT1; recombinant PHOSPHO1, absorbance phosphatase assay; inhibition, % at 13.3 µM; actives 1.1% (n = 290,000); in the data active = inhibition above about 60%
Large screens that a line does not name were inactive. Sampled rows, rich in hits. Any-hit rate of the full collection: about 2.4%. Unless noted, no rule for the calls is given here.

FC(F)Oc1ccc(-c2csc(NNC3=NCCCCC3)n2)cc1	PHOSPHO1 block 61
CC(=O)[C@@]1(O)CC[C@H]2[C@@H]3CCC4=CC(=O)CC[C@]4(C)[C@H]3CC[C@@]21C	HMGR II inh 12
O=C(O)/C=C/C(=O)Nc1ccc(OC(F)(F)F)cc1Br	none (no result: HMGR II inh)
COC(=O)c1ccccc1NC(=O)c1sc(=S)n(C)c1N	PHOSPHO1 block 90
Clc1ncccc1-c1nc2ccccc2s1	PHOSPHO1 block 61
C=CCn1c(=O)/c(=C2/Sc3ccccc3N2CC)s/c1=C1/C(=O)NN=C1C	eIF4H inh inconclusive (no result: PABP1 MLLE inh)
N#Cc1ccc(S(=O)(=O)NC2CC2)cc1	none (no result: HMGR II inh)
CC(C)CC(NC(=O)C(COCc1ccccc1)NC(=O)OC(C)(C)C)C(=O)NN (stereo not given)	eIF4H inh active
Nc1nc(O)c(N=Nc2ccc(S(N)(=O)=O)cc2)c(=O)[nH]1	none (no result: PABP1 MLLE inh, HMGR II inh)
CC1CCCCN1CCCNc1ccc(C(CC(N)=O)NC(=O)Cc2cccc3ccccc23)cc1[N+](=O)[O-] (stereo not given)	none (no result: HMGR II inh)
CC(C)C(=O)N(c1ccc2oc(=O)sc2c1)S(=O)(=O)c1ccccc1	PHOSPHO1 block 92
CCN(CC(=O)Nc1c(F)cccc1F)C(=O)c1cnccn1	none (no result: eIF4H inh, HMGR II inh, PABP FP inh, PHOSPHO1 block)
CCCCn1c(SCC(=O)Nc2cc(C(F)(F)F)cc(C(F)(F)F)c2)nnc1C(CC)N(C)C (stereo not given)	none
CC1(OC(=O)CCc2ccccc2)C(=O)C=C2C=C3CCCN3C=C2C1=O (stereo not given)	eIF4H inh 83, PABP FP inh active (no result: HMGR II inh)
O=C(O)c1cn[nH]c1-c1cccc([N+](=O)[O-])c1	eIF4H inh 98
Cc1ccc(-n2c(N)c(C(N)=O)sc2=S)c(C)c1	eIF4H inh 60, PHOSPHO1 block 88
Cc1cc2nc(CCN(Cc3cccnc3)C(=S)Nc3ccc(F)cc3)[nH]c2cc1C	none
Cn1c(=O)oc2cc(S(=O)(=O)N3CCN(c4cccc(Cl)c4)CC3)ccc21	eIF4H inh 103, PABP FP inh active
CCCCOC(=O)c1cc(=O)[nH]c(=O)[nH]1	PABP FP inh active
CN(CC(=O)Nc1c(Cl)cccc1Cl)C(=O)c1ccc2nc[nH]c2c1	none (no result: eIF4H inh, HMGR II inh, PABP FP inh, PHOSPHO1 block)
N#C/C(=C\c1ccc(O)c(Br)c1)C(=O)NCc1ccccc1	none
O=C(COC(=O)C12CC3CC(CC(Br)(C3)C1)C2)Nc1ccc2[nH]c(=O)[nH]c2c1	none (no result: eIF4H inh, HMGR II inh, PABP FP inh, PHOSPHO1 block)
Cc1cc(C(=O)CSc2nnc(N)s2)c(C)n1C1CC1	none (no result: eIF4H inh, HMGR II inh, PABP FP inh, PHOSPHO1 block)
CCc1ccc(NC(=S)Nc2ccc(S(=O)(=O)Nc3ncccn3)cc2)cc1	none
OC[C@@H]1CN(Cc2ccco2)C[C@H](n2cnc3c(NCc4ccncc4)ncnc32)O1	none (no result: eIF4H inh, HMGR II inh, PABP FP inh, PHOSPHO1 block)
NS(=O)(=O)c1ccc(NC(=S)Nc2ccc(S(=O)(=O)N3CCCC3)cc2)cc1	PABP1 MLLE inh 43
C=CCN1C=C2C(=O)C(C)(OC(=O)CCC(=O)OC)C(=O)C(Br)=C2C=C1c1ccc(OC)cc1 (stereo not given)	eIF4H inh 95, PABP FP inh active (no result: HMGR II inh)
COc1ccc(-n2c(CCC(=O)O)ccc2-c2ccc(F)cc2)c(OC)c1	none (no result: HMGR II inh)
Cc1sc2ncnc(OCC(=O)NC3CCS(=O)(=O)C3)c2c1C (stereo not given)	none (no result: HMGR II inh)
Cc1sc2ncnc(NCC3CCCO3)c2c1C (stereo not given)	PHOSPHO1 block 60
Fc1cccc(F)c1/C=C/c1ccc2ccccc2n1	none
CCCCCCNC(=O)C(=O)NCCc1ccc(Cl)cc1	HMGR II inh 47
Cc1nc(-c2ccccc2)sc1-c1ccn[nH]1	eIF4H inh inconclusive, PABP FP inh active
COc1ccc(C2=NOC(C(=O)NCc3ccccn3)C2)cc1 (stereo not given)	none
O=C(N/N=C/c1ccc([N+](=O)[O-])o1)c1ccc2c(c1)OCO2	eIF4H inh 79.0, PABP FP inh active (no result: HMGR II inh)
CC(=O)N1N=C(c2ccc(C)cc2)OC1c1cccnc1 (stereo not given)	PHOSPHO1 block 61
COc1cc(CC2COC(c3ccc(O)c(OC)c3)C2COC(C)=O)ccc1O (stereo not given)	eIF4H inh 90, PABP FP inh active (no result: HMGR II inh)
COCCNC(=O)c1cc2c(c(-c3cccc(C#Cc4ccc(OC)c(OC)c4)c3)n1)[C@@H](CCO)N(S(=O)C(C)(C)C)C2 (stereo not given in full)	none (no result: eIF4H inh, HMGR II inh, PABP FP inh, PHOSPHO1 block)
CC(=O)NC(c1ccccc1)c1nc(-c2cccc(CO)c2)cs1 (stereo not given)	none (no result: eIF4H inh, HMGR II inh, PABP FP inh, PHOSPHO1 block)
Cc1ccc(N2CC(O)(c3cccs3)[N+]3=C2CCCC3)cc1 (stereo not given)	PHOSPHO1 block 61
O=C(CCc1nnc(CCc2c[nH]c3ccccc23)o1)NC1CCC1	none (no result: HMGR II inh)
COC(=O)c1cc(CN2CCN(c3ccccc3)CC2)ccc1O	none (no result: HMGR II inh)
CC(=O)c1ccc(OCC(C)C)c(Cc2c(O)nc(N)[nH]c2=O)c1	none
COc1ccc(-c2oc(NC(=O)CSc3ncn[nH]3)c(C#N)c2-c2ccc(OC)cc2)cc1	PHOSPHO1 block 71.2
CCC(CC)NC(=O)c1ccc(NS(=O)(=O)c2ccc3[nH]c(=O)[nH]c3c2)cc1	none (no result: HMGR II inh)
C/C(=N\NC(=O)CN1CCN(Cc2ccc(C)cc2)CC1)c1ccncc1	none
Cc1ccc2c(c1)N(C(=O)c1ccco1)C(C)(C)c1ssc(=S)c1-2	eIF4H inh active, PABP FP inh active
CC(=O)Nc1c(Nc2ccccc2)c2ccccc2oc1=O	PABP1 MLLE inh 47
Cc1cc([N+](=O)[O-])nn1CC(=O)N/N=C/c1ccccc1O	none (no result: HMGR II inh)
CN(c1ccccc1C(=O)NCc1ccco1)S(C)(=O)=O	eIF4H inh 55.0, PABP FP inh active
CCCCn1c(N)c(N(CCOC)C(=O)CSc2n[nH]c(-c3ccc(OC)cc3)n2)c(=O)[nH]c1=O	none (no result: HMGR II inh)
CC(C)(C)OC(=O)NCCCCCNC(=O)c1[nH]cnc1C(=O)Nc1cc(Br)ccc1F	none (no result: eIF4H inh, HMGR II inh, PABP FP inh, PHOSPHO1 block)
CCOC(=O)c1c(NC(=O)c2ccccc2Cl)sc2c1CCc1ccccc1-2	none
CCOC(=O)C1CCN(C(=O)C2CC(=O)N(c3ccc4c(c3)OCCO4)C2)CC1 (stereo not given)	PABP FP inh active (no result: HMGR II inh)
Cn1c(-c2sc3cc(C(F)(F)F)cnc3c2-c2cccnc2)n[nH]c1=S	PHOSPHO1 block 92.0
O=[N+]([O-])c1cc2oc3c(c2c(C=NCc2ccccc2)c1O)CCCC3	eIF4H inh 76, PABP FP inh active
CCc1ccc(NC(=O)c2noc3c2CCC3)cc1	none
Cc1ccc2nc3c(c(N)c2c1)CCN3c1ccccc1	eIF4H inh 51.1
CC(=O)c1c(C(C)=O)c(C)n(-c2cccc3cccnc23)c1C	PABP FP inh active
O=C(O)c1cc(-c2ccco2)nn1-c1cccc(Cl)c1	PABP FP inh active
CCC1CCCCN1C(=O)CCn1ccnc1 (stereo not given)	HMGR II inh 15.0
S=c1[nH]nc(CCCc2n[nH]c(=S)o2)o1	none (no result: HMGR II inh)
O=C(COC(=O)c1n[nH]c2ccccc12)c1cccc(Br)c1	PHOSPHO1 block 61 (no result: HMGR II inh)
O=C(CN1CCCCCC1)Nc1cc([N+](=O)[O-])ccc1Cl	none (no result: HMGR II inh)
